Measurements published in ChEMBL document CHEMBL4296182, “CO-ADD screening of NIH NCI Diversity Set V”.
For part of these data: Results with a measured potency or affinity are listed apart.

Experiments:
Staphylococcus aureus = assay: Antibacterial activity against Staphylococcus aureus MRSA ATCC 43300 (CO-ADD:GP_020); MIC in CAMBH media using NBS plates, by Resazurin F(560/590); type: functional; conditions: Concentration 20 uM, ASSAY_TEST Inhibition of Bacterial Growth, detection method Resazurin, Fluorescence (ex560/em590), MEDIA CAMHB, plate type 384well, CORNING #3640, time 18 hr
Acinetobacter baumannii = assay: Antibacterial activity against Acinetobacter baumannii ATCC 19606 (CO-ADD:GN_034); MIC in CAMBH media using NBS plates, by Resazurin F(560/590); type: functional; conditions: Concentration 20 uM, ASSAY_TEST Inhibition of Bacterial Growth, detection method Resazurin, Fluorescence (ex560/em590), MEDIA CAMHB, plate type 384well, CORNING #3640, time 18 hr
Escherichia coli = assay: Antibacterial activity against Escherichia coli ATCC 25922 (CO-ADD:GN_001); MIC in CAMBH media using NBS plates, by Resazurin F(560/590); type: functional; conditions: Concentration 20 uM, ASSAY_TEST Inhibition of Bacterial Growth, detection method Resazurin, Fluorescence (ex560/em590), MEDIA CAMHB, plate type 384well, CORNING #3640, time 18 hr
Klebsiella pneumoniae = conditions: Concentration 20 uM; ASSAY_TEST Inhibition of Bacterial Growth; detection method Absorption (OD600); MEDIA CAMHB; plate type 384well; NBS; CORNING #3640; time 18 hr
Candida albicans = conditions: 20 µM
Cryptococcus neoformans = conditions: Concentration 20 uM; ASSAY_TEST Inhibition of Fungal Growth; detection method Resazurin; Absorption (OD600-OD570); plate type 384well; NBS; CORNING #3640

| Compound | Inhibition (Staphylococcus aureus) [%] | Inhibition (Acinetobacter baumannii) [%] | Inhibition (Escherichia coli) [%] | Inhibition (Klebsiella pneumoniae) [%] | Inhibition (Candida albicans) [%] | Inhibition (Cryptococcus neoformans) [%] |
| --- | --- | --- | --- | --- | --- | --- |
| CCCN=C(S)Nc1ccccc1 | -20.14 | -0.42 | -3.75 | 7.36 | 4.15 | 1.71 |
| Nc1ccc2c(c1)Cc1cc(Cl)c(Cl)cc1-2 | 12.19 | -1.44 | 15.96 | 4.46 | 8.7 | -5.33 |
| NC(=O)c1ccccc1NC(=O)COc1ccc(Cl)cc1 | 16.24 | 7.59 | 9.93 | 7.02 | 1.18 | -8.55 |
| Cc1ccc(S(=O)(=O)NNC(=O)C23CCC(CC2)C3)cc1 | -6.52 | 6.35 | 7.26 | 14.92 | 4.46 | -6.05 |
| O=C(O)c1cc2ccccc2cc1Nc1ccccc1 | 0.16 | 5.64 | -16.93 | 8.83 | 12.2 | 17.2 |
| Cc1nc2ccccc2nc1NS(=O)(=O)c1ccc(N)cc1 | -35.57 | -9.78 | -4.56 | 7.2 | 4.92 | -5.27 |
| CN(C)c1nc(Cl)nc2c1nc(Cl)n2C1CCCCO1 (stereo not given) | 8.01 | -7.69 | 0.28 | 5.28 | 1.95 | -3.53 |
| OCC(O)C1OCOC(C(O)CO)C1O (stereo not given) | 14.61 | -8.42 | 9.4 | 8.21 | 0.45 | -5.49 |
| O=C(c1ccc(O)cc1)c1ccc(C(=O)c2ccc(O)cc2)cc1 | 20.54 | 4.24 | 2.65 | 14.45 | 3.86 | -7.33 |
| O=[N+]([O-])c1ccc(Cn2cnc3c(O)ncnc32)cc1 | 10.19 | 8.82 | 7.89 | 11.73 | 2.42 | -11.97 |
| O=C(Nc1ccc(C(=O)O)c(O)c1)c1ccccc1 [BENZOYLPAS] | -3.42 | -17.37 | 4.17 | 3.36 | 6.26 | -5.98 |
| CCCCSc1[nH]cnc2nncc1-2 | -2.6 | -0.75 | 12.29 | -0.95 | 4.01 | -16.47 |
| OC(C#Cc1ccccc1)(c1ccccc1)c1ccccc1 | 14.7 | 1.28 | -2.05 | 4.96 | 3.27 | -7.2 |
| CN1CCN(C2=NCCO2)CC1 | 4.85 | -15.45 | 15.25 | 13.16 | 3.03 | 6.31 |
| S=C(Nc1ccccc1)Nc1nccs1 | -6.83 | 13.46 | -3.08 | 13.95 | 19.1 | 1.13 |
| CCOC(=O)c1nn(C)c2[nH]c(=O)n(C)c(=O)c12 | 7.94 | 11.46 | 12.75 | 11.59 | 2.22 | -11.62 |
| CCOP(=O)(OCC)/C(C#N)=C/c1ccc([N+](=O)[O-])cc1 | 10.14 | 12.51 | 3.05 | 9.62 | 0.88 | -11.85 |
| CCCCC(=O)N(CCC)CCC | 2.53 | -12.7 | 10.06 | 7.98 | -2.94 | -14.22 |
| CCCCCCCC1(C)NC(=O)NC1=O (stereo not given) | 7.54 | 3.29 | 6.05 | 5.77 | 0.59 | -12.36 |
| Cc1ccc([N+](=O)[O-])cc1NC(=O)Nc1cccc(F)c1 | 33.45 | -10.69 | 8.59 | 12.62 | 18.3 | -9.48 |
| O=P(O)(O)c1cc(-c2ccccc2)oc1-c1ccccc1 | -4.92 | 9.92 | 13.72 | 15.02 | 5.26 | -17.53 |
| Clc1ccc(/C=C/c2nc(Cl)c(-c3ccc(Cl)cc3)c(Cl)n2)cc1 | 8.11 | 11.58 | 9.97 | 19.84 | 4.64 | -12.98 |
| c1ccc2c(c1)nnn2-c1ccncc1 | -3.68 | -2.01 | -7.33 | 4.04 | 1.59 | -7.26 |
| O=C(Nc1ccc(F)cc1)OCCOc1ccc(Br)cc1 | 6.52 | 0.97 | -0.96 | 0.6 | 2.88 | 3.63 |
| Cc1ccc(NC(=O)Nc2nc3ccccc3s2)cc1NC(=O)Nc1nc2ccccc2s1 | -1.63 | -10.02 | 17.87 | 8.92 | -2.38 | -1.68 |

| Compound | Inhibition (Staphylococcus aureus) [%] | Inhibition (Acinetobacter baumannii) [%] | Inhibition (Escherichia coli) [%] | Inhibition (Klebsiella pneumoniae) [%] | Inhibition (Candida albicans) [%] | Inhibition (Cryptococcus neoformans) [%] |
| --- | --- | --- | --- | --- | --- | --- |
| Cn1c(=O)c2nc(N3CCCCC3)[nH]c2n(C)c1=O | 0.06 | -5.37 | 9.83 | 1.37 | -1.65 | -9.97 |
| CC1(C)CCCC2(C)C(OCCO)=CC(=O)C=C12 (stereo not given) | 7.52 | 8.39 | 0.39 | 20.08 | 2.7 | -10.94 |
| CSC(=NS(=O)(=O)c1ccccc1)NNC(=O)c1c(-c2c(Cl)cccc2Cl)noc1C | 2.63 | 2.35 | -1.44 | 10.18 | 6.77 | -2.9 |
| Cc1cc(O)cc2c1[C@H]1CC[C@]3(C)C(=O)CC[C@H]3[C@@H]1C=C2 | 24.45 | 13.8 | 29.29 | -0.57 | 12.1 | -1.77 |
| COc1cc2c(O)cc(C(=O)O)c(-c3cc(OC)c(OC)c(OC)c3)c2cc1OC | 5.82 | -7.99 | 8.13 | 8.82 | -0.33 | -9.59 |
| Clc1ccc(-c2[nH]nc3c2Cc2ccccc2-3)cc1Cl | -2.87 | 13.22 | -5.11 | 8.31 | 5.84 | 2.71 |
| Cn1c2c(c(=O)n(C)c1=O)NC1(N2)C(=O)Nc2ccccc21 (stereo not given) | 7.94 | -15.14 | 2.31 | 1.11 | 4.78 | -2.52 |
| CCOC(=O)/C(C#N)=C\c1c[nH]c2ccccc12 | -10.31 | -2.58 | -10.08 | 2.71 | 3.53 | 2.4 |
| CSC(=N)NS(=O)(=O)c1ccc(NC(C)=O)cc1 | 1.24 | -21.01 | 12.78 | 3.27 | 0.03 | -9.44 |
| COc1cccc2c1C(CO)N1C(C#N)C3CC(C(=O)O)C(C1C2)N3C (stereo not given) | 14.9 | -10.77 | -1.99 | 21.32 | 4.33 | -4.3 |
| CCN(CC)CCNc1c(C)cc(CO)c(Cl)c1C.O=S(=O)(O)NC1CCCCC1 | 5.65 | -16.4 | 16.33 | 7.45 | 1.43 | -0.32 |
| C1CCc2nc3c(nc2C1)CCCC3 | 13.53 | -4.6 | 11.61 | 13.7 | 1.61 | -2.79 |
| CCC1(CC)C(=O)NC(=S)N=C1N | 2.67 | -4.28 | 12.79 | 14.22 | 7.8 | -2.67 |
| CCCCSc1cc(C)nc(N)n1 | 19.18 | -7.66 | 11.54 | 4.75 | 1.09 | -5.9 |
| Nc1ccc2c(c1)N=[N+]([O-])c1cc(N)ccc1C2 | 12.24 | -9.52 | 10.77 | 23.9 | -4.33 | -8.98 |
| CSc1nsc(NN)n1 | 4.83 | -22.35 | 5.94 | 8.53 | 8.71 | -11.9 |
| Oc1c(Cl)cc(Cl)cc1C1Nc2ccccc2-n2cccc21 (stereo not given) | 8.71 | 9.53 | -0.55 | 11.09 | 1.7 | -0.72 |
| N#C/N=C/N1CC=C(c2ccc(Cl)cc2)CC1 | 11.33 | 10.12 | 1.23 | 20.23 | 8.73 | -3.92 |
| CCSc1ncc(CO)c(N)n1 | 4.68 | -13.15 | 2.64 | 10.1 | 0.06 | 1.67 |
| Nc1nc(SCc2ccccn2)c2ncn(C3OC(CO)C(O)C3O)c2n1 (stereo not given) | 6.83 | 2.95 | 4.84 | 10.89 | -1.39 | -4.63 |
| COc1cc([N+](=O)[O-])ccc1NC(=O)Oc1ccc(NC(C)=O)cc1 | 1.87 | 5.68 | 0.56 | 4.62 | 0.51 | -16.29 |
| Nc1nc(S)c2ncn(C3CCCC3)c2n1 | 16.34 | -8.37 | 6.43 | 18.77 | -3.88 | -14.08 |
| CCCCOc1ccc(NC(=O)Nc2nnc(C)s2)cc1 | 12.15 | 11.82 | 5.52 | 16.37 | -3.65 | -3.97 |
| OCc1nc2nc(Cl)c(Cl)[nH]c-2n1 | -3.73 | 14.74 | -8.33 | 8.57 | 1.75 | -8.15 |
| Nc1ccc(C(=O)Nc2ccc(Nc3ccncc3)cc2)cc1 | -3.72 | 6.97 | -13.54 | 10.04 | 2.67 | -0.31 |
